The values below come from PubChem BioAssay (NCI).

“And” between values parts separate entries of the source, which are not always exact repeats. Equal values may be shown once. Compounds without any hit were thinned out: in the full panel of roughly 83,000, 20% have a hit.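 Results are percent growth after 48 hours of single-concentration exposure. 100 means growth as in untreated cells, lower positive values show inhibition; negative values down to -100 show cell death.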 A number with no mark means an inactive call. The source made the active and inactive calls. How the source made its calls: active means growth percent below 10; inactive means the rest.

The test system of this test is MDA-MB-468 breast. The test is described as follows: NCI-60 one-dose screen, 48 h (100 = growth as untreated, 0 = no growth, -100 = all killed). Conditions: 10 µM unless noted.
As for `COc1ccc(OC)c2c1[nH]c(=O)c1c3ncccc3cn21`, the growth is 12.2%.
`CCN(CC)CCCC(Nc1c2ccc(Cl)cc2nc2ccc(OC)cc12)c1ccc(Cl)cc1` (centres undefined): the growth is -78.5% (active).
With `CC1=C(/C=C/C(C)=C/C=C/C(C)=C/C(=O)O)C(C)(C)CCC1`, the growth is 99.9% and 110%.
As to `COc1ccc2c(c1)C/C(=C\c1cc(-c3ccc4c(c3)OCO4)n[nH]1)C2=O`, the growth was 37.8%.
`Cc1ccc(CSc2nc(-c3ccc(Cl)cc3)c(C#N)c(N3CCOCC3)n2)cc1`: the growth was 84%.
On to `CC[C@H](Nc1ncnc2nc[nH]c12)c1nc2cccc(NCc3ccc(C(=O)NO)nc3)c2c(=O)n1-c1ccccc1`, for which the growth was 11.1%.
Consider `COc1ccc2nc(-c3ccc(OC)c(OC)c3)cc(-c3nnc(SCC(=O)Nc4ccc(/C(C)=N\O)cc4)n3-c3ccccc3)c2c1`, for which the growth is 56.2%.
Turning to `CC(C)CCC[C@@H](C)[C@H]1CC[C@H]2[C@@H]3CC=C4N(c5ccccc5)C(=O)CC[C@]4(C)[C@H]3CC[C@]12C`, the growth is 96.4%.
As to `COC(=O)C12C3C(=O)N(c4ccc(OC)cc4)C(=O)C3C(c3cn(-c4ccccc4)nc3C)N1[C@H](c1cn(-c3ccccc3)nc1C)[C@@H]1C(=O)N(c3ccc(OC)cc3)C(=O)[C@@H]12` (some centres undefined), the growth was 97.4%.
The same measure for `COc1ccc(CC(C#N)c2ccc(Cl)cc2)cc1` (centres undefined): 24%; for `CCNCCNc1cc(-c2ccc(C(F)(F)F)cc2)c(C#N)c2nc3ccccc3n12`: -73.6% (active).
In the case of `COc1cc(Nc2nc3ccccc3cc2C(=O)Nc2ccc(F)c(F)c2)cc(OC)c1OC` it was 4.15% (active); in that of `COc1ccc2c(c1)C(C)Cc1c(ncnc1-n1c(C)nc3ccccc31)N2C` (centres undefined), 26.2%; in that of `CC1(C)c2ccccc2C(=O)C1(Br)Cc1ccccc1` (centres undefined), 45.6%.
In the case of `Cn1c(-c2ccccc2)cc(=O)cc1-c1ccccc1`, the growth is 68.7%.
The same measure for `COc1ccc(-c2c3c(N)nc(-c4ccncc4)nc3nc3c2c(C)nn3-c2ccccc2)cc1`: 72.7%; for `O=C(/C=C1\C(=O)N(Cc2ccc([N+](=O)[O-])cc2)c2ccccc21)c1ccc(OCCN2CCCCC2)cc1`: -63.1% (active); for `OCc1ccc(N2CCc3cccc(F)c3C2)cc1Cl`: -49.9% [0.1 µM] (active).
As to `CC(=O)NCCN`, the growth is 105%.
In the case of `CCOC(=O)C1(C)CCCC1N` (centres undefined) it was 99.2%; in that of `Cc1nn(-c2ccc(Cl)cc2)c2nc3c(nc12)C(=O)C(=O)c1ccccc1-3`, 65.3%; in that of `CCCCC1C(=O)N(c2ccccc2)N(c2ccccc2)C1=O`, 99.5%.
In the case of `Cc1nnc2nc(N)[nH]n2c1=O` it was 108%; in that of `CCCCCCCCCCCCNC(=O)N[C@H](C(=O)N[C@H]1/C=C/CCNC(=O)/C=C/[C@H](C)NC1=O)C(C)C`, -66.6% (active); in that of `O=C(NC1CCNCC1)c1[nH]ncc1NC(=O)c1c(Cl)cccc1Cl`, -37.2% (active).
Take `CCOC(=O)c1cc(/C=C/c2ccc(Cl)cc2Cl)on1`: the growth is 37.6%.
With `Cc1ccc(C(=O)Nc2cccc(C(F)(F)F)c2)cc1Nc1nc(-c2cnccn2)nc2c1cnn2C`, the growth was 104%.
Regarding `N#CC1=C(N)Oc2cc(N)ccc2C1c1cccnc1` (centres undefined), the growth was 97.9%.
Take `COc1cc(/C=N/NC(=O)c2ccc(-n3cc(-c4ccccc4)nn3)cc2)cc(OC)c1OC`: the growth is 31.6%.
The same measure for `CN1CCN(c2ccc(NC(=O)c3cncnc3Nc3ccc4c(ccn4Cc4cccc(F)c4)c3)cc2)CC1`: 44.9%.
Consider `COc1ccc(-c2ccccc2)cc1C(=O)c1ccc(-c2ccccc2)cc1`, for which the growth was 64.6%.
As for `CN(C)CC1CCC(CN(C)C)C1=O` (centres undefined), the growth was 108%.
Consider `O=c1c2cccc3c(N4CCCC4)ccc(c32)c2nc3ccccc3n12`, for which the growth is 80.3%.
With `COc1ccc(SC2c3ccc(C)cc3Oc3nc(N)c(C#N)c(N)c32)cc1` (centres undefined), the growth is -51% (active).
The same measure for `Nc1c(C(=O)Nc2ccccc2F)sc2nc3c(cc12)CCCC3`: 26.4%; for `Cn1cc(-c2nc(-c3c[nH]c4ncccc34)cs2)c2cc(Cl)ccc21`: -3.54% (active).
In the case of `CC(=O)Nc1cccc(NC(C)=O)n1` it was 99.3%.
With `COc1ccc(OC)c(/C=C2\COc3ccc(O)cc3C2=O)c1`, the growth is 82.7%.
For the compound `C#Cc1nc(/C=C\CCCCCCC(=O)NO)cs1`, the growth is 23.1%.
